We go through 73 molecules from PubChem BioAssay AID463082 (The Scripps Research Institute Molecular Screening Center, 2010).

SMILES strings stand for the structures. The campaign covered roughly 330,000 compounds. About 4,900 (1.5%) were called active. What follows is part of a selection rich in actives, with near analogues and random picks from the rest. Values without a mark were called inactive.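 The calls were made as follows: active = inhibition above the mean inhibition across the screen plus 3 SD (cut at about 25% in these data); inactive = the rest.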

Chain of Platelet-activating factor acetylhydrolase (Homo sapiens) (Q13093 whole entry, looked up): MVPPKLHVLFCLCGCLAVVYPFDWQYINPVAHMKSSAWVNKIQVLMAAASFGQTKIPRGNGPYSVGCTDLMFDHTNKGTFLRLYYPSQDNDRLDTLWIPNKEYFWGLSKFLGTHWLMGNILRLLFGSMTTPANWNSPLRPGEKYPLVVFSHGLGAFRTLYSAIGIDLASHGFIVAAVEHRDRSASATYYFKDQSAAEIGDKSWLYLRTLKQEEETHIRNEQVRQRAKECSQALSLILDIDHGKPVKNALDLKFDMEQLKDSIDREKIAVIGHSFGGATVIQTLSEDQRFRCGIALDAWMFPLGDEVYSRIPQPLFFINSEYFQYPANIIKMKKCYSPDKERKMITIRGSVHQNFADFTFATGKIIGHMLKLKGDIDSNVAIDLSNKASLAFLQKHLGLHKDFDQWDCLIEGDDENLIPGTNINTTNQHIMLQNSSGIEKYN

The assay concerns the target Platelet-activating factor acetylhydrolase (Homo sapiens) (UniProt Q13093). The assay is described as follows: pPAFAH enzyme inhibitors, primary screen, biochemical, fluorescence polarization, human (AID 463082).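 Also: inhibitors block binding of the rhodamine activity-based probe so polarization drops; 0% = enzyme with DMSO and 100% = wells lacking pPAFAH.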 Conditions: recombinant pPAFAH, FP-rhodamine probe fluorescence polarization; at 3.39 µM; stronger effect = higher value. In general terms: Fluorescence polarisation rises when a labelled molecule tumbles more slowly, as on binding a larger partner.
As usually defined, the inhibition is the drop in the measured response relative to a control, in per cent. On to `COc1ccc(/C=C/C(=O)N2CCCC2)cc1OC`, for which the inhibition was 0%.

Regarding `COc1cc(OC)cc(C(=O)NNC(=O)Cc2cccs2)c1`, the inhibition was 19.8%. To `CN(CC(=O)NCC(c1ccccc1)N1CCCC1)S(=O)(=O)c1ccc(Cl)cc1` (stereo not drawn) belongs -2.68%. Take `CN(C)S(=O)(=O)N1CCC(Oc2cccc(C(=O)NCCCC3CCCC3)c2)CC1`: the inhibition is 3.19%.

As to `NS(=O)(=O)c1cccc(NC(=O)CSc2nc3ccccc3n2-c2ccccc2)c1`, the inhibition is 33.2% (active). To `CC1=C/C(=N\OS(=O)(=O)c2ccccc2)C=CC1=O` belongs 0.71%; to `O=C(CSC1=Nc2ccccc2C2=NC(CC(=O)NCc3ccco3)C(=O)N12)NCc1ccco1` (stereo not drawn), 5.99%; to `O=C(O)/C(=C/c1cccnc1)NC(=O)c1ccccc1`, -3.24%. Take `COC(=O)CCCC1=CC2=CC(=O)C(C)(OC(=O)c3cccs3)C(=O)C2=CN1CC(C)C` (stereo not drawn): the inhibition was 5.09%. To `O=C(CC1N=C2c3ccccc3N=C(SCc3ccccc3Cl)N2C1=O)NCc1ccco1` (stereo not drawn) belongs 6.79%. On to `Cc1nc(NC(=O)c2cccc(Cl)c2)sc1-c1csc(Nc2cccc(Cl)c2)n1`, for which the inhibition is 11.3%.

Take `CCN(CC)C(=O)[C@H]1C[C@H](CC(=O)NCC23CC4CC(CC(C4)C2)C3)C(=O)N2CCc3c([nH]c4cc(CCC(=O)N(C)C)ccc34)[C@]12C`: the inhibition was 27.5% (active). On to `COc1ccc(C(=O)/C=C/c2ccc(OC3CSC3)cc2)cc1`, for which the inhibition was 1.34%. The same measure for `Cc1ccc(C(=O)OCC(=O)NC(=O)Cc2ccccc2)c(O)c1`: 5.13%. `CCN1/C(=C\c2ccc3ccccc3[n+]2CC)Sc2cc(C)ccc21`: the inhibition was 36.3% (active). To `Cc1ccc(C)c(NC(=O)CCC(=O)N/N=C2/CC(=O)CC(C)(C)C2)c1` belongs 34.2% (active); to `CCOC(=O)c1c(N=CN(C)C)c(C#N)c2n1CCCC2`, -0.32%; to `COCCN1C(=O)C(=O)/C(=C(/O)c2ccc(S(=O)(=O)N3CCOCC3)cc2)C1c1ccc(OC)c(OC)c1` (stereo not drawn), 0.25%.

Turning to `O=C(O)c1cc2c(cc1NC(=O)c1c(F)cccc1Cl)OCCCO2`, the inhibition was -0.94%. The same measure for `O=C(O)c1ccc(N/N=C/c2ccc3ncccc3c2)cc1`: 4.87%; for `CC(=O)Nc1cccc(/C(C)=N/NC(=O)c2c(-c3ccccc3Cl)noc2C)c1`: 5.03%; for `COC(=O)c1cc(S(=O)(=O)Nc2ccc(C)c(F)c2)c[nH]1`: 37.4% (active).

Regarding `O=S(=O)(c1ccc(NC(=S)NN=C(C2CC2)C2CC2)cc1)N1CCOCC1`, the inhibition was 15%. As to `O=C(NCCCN1CCCC1=O)c1ccc(S(=O)(=O)Nc2ccccc2)cc1`, the inhibition is 28.1% (active).

As to `CC(=O)Nc1ccc(S(=O)(=O)Nc2ccc(N3CCCCC3)cc2)cc1`, the inhibition is 27.6% (active).

On to `Cc1nn(CC(=O)N/N=C/c2ccc(F)cc2)c(C)c1[N+](=O)[O-]`, for which the inhibition was -6.43%. The same measure for `O=C(COc1cccc2ccccc12)Nc1cc(S(=O)(=O)N2CCOCC2)ccc1N1CCOCC1`: 9.7%; for `Cc1ccc(/C=N/NC(=S)Nc2cccc(S(=O)(=O)N(C)C)c2)o1`: 6.2%; for `Cc1cc(S(=O)(=O)NC2CCCCC2)ccc1OCC(=O)NCc1cccnc1`: 8.28%. Take `CC(C)C1N=C2c3ccccc3N=C(SCC(=O)c3ccc(O)c(O)c3)N2C1=O` (stereo not drawn): the inhibition is 55.4% (active). To `O=C(COC(=O)Cc1ccc([N+](=O)[O-])cc1)NC1CCCCCC1` belongs 12.4%; to `CCC(=O)Nc1ccccc1N1CCN(S(C)(=O)=O)CC1`, 1.48%; to `CCn1c(N)c(Br)c(=O)[nH]c1=O`, 0.06%.

Take `CCCCOc1ccc(N(CC(=O)NCC2CCCO2)C(=O)CCC(=O)Nc2cc(C)ccn2)cc1` (stereo not drawn): the inhibition was 10.7%. As to `O=C(CN1C(=O)NC2(CCOc3ccccc32)C1=O)Nc1cccc([N+](=O)[O-])c1` (stereo not drawn), the inhibition is 0.7%. To `CCC(=C/c1sc2ccc3ccccc3c2[n+]1C)/C=C1\Sc2ccc3ccccc3c2N1C` belongs 32.4% (active). For `C#CCOCCOCCOCCNc1nc(N2CCN(C(=O)C(Cc3ccc(O)cc3)n3cc(C(N)CC(C)C)nn3)CC2)nc(N2CCN(C(=O)C(Cc3ccc(O)cc3)n3cc(C(N)C(C)CC)nn3)CC2)n1` (stereo not drawn), the inhibition is 0.55%.

Take `O=C(Cc1cccs1)N1CCCC(c2nc(-c3ccc(S(=O)(=O)N4CCCC4)cc3)no2)C1` (stereo not drawn): the inhibition was 3.46%.

As to `CC(=O)Nc1cccc(OCC(=O)/C=C2\N(C)c3ccccc3C2(C)C)c1`, the inhibition is 1.61%. Consider `CC(C)(C)OC(=O)C[C@H]1C/C=C\C[C@@H](CC(=O)N[C@H](CO)Cc2ccccc2)C(=O)NC[C@@H](c2ccccc2)OC1=O`, for which the inhibition was 1.87%.

Take `Nn1c(SCC(=O)NC2CCCc3ccccc32)nnc1C1CC1` (stereo not drawn): the inhibition was -1.35%. For `COc1cccc(COC(=O)C2CCN(S(=O)(=O)c3cccs3)CC2)c1OC`, the inhibition is 0.21%. The same measure for `Cc1ccc(S(=O)Cc2ccc(C(=O)N3CCN(C4CCCCC4)CC3)o2)cc1` (stereo not drawn): 4.39%; for `CC(=O)N1CCN(C(=O)c2cc(-c3ccc(C)o3)nc3ccccc23)CC1`: 41% (active).

In the case of `CCC(C)NC(=O)CSC1=Nc2ccccc2C2=NC(CCC(=O)NCc3ccco3)C(=O)N12` (stereo not drawn), the inhibition was 2.48%. The same measure for `CCCc1cc(=O)[nH]c(SCC(=O)N2C(C)CCCC2C)n1` (stereo not drawn): 8.03%.

Take `Cn1cccc1/C=N/NC(=O)c1ccc(OC(F)(F)C(F)F)cc1`: the inhibition is 6.18%. The same measure for `CC(=O)N(C)c1ccc(NC(=O)C(F)(F)F)cc1`: -4.77%; for `CCc1cccc(C)c1NC(=O)COC(=O)CNC(=O)c1cccs1`: -1.56%; for `Cc1c(C(=O)OCC(=O)N(CCC#N)c2ccccc2)oc2c1ccc1ccccc12`: -0.27%.

Regarding `COC(=O)c1ccc(C(NC(=O)OCc2ccccc2)/C(C)=C/[C@@H](C)C(=O)NCc2ccc(OC)c(OC)c2)cc1` (stereo partly drawn), the inhibition was 40.4% (active). Consider `CC(C)Nc1ccc(-n2nc3ccccc3[n+]2[O-])cc1`, for which the inhibition is -0.33%. To `COc1cc2ccccc2cc1C(=O)Nc1ccc(N2CCOCC2)cc1` belongs 11.2%. Take `CCCCCCCCCCCCCCCC(=O)OC/C=C(C)/C=C/C=C(C)/C=C/C1=C(C)CCCC1(C)C`: the inhibition is 25.7% (active). To `CCSCc1nc(N)nc(NCCc2ccccc2)n1` belongs 5.83%; to `COC(=O)[C@]1(C)CCC[C@@]2(C)C3CC[C@]4(OC(C)=O)C[C@@]3(CCC21)CC4=NO` (stereo partly drawn), -4.31%; to `COc1ccc(/C=C2\SC(=S)N(CCCC(=O)NC3CCCC3)C2=O)cc1OC`, -4.96%. Turning to `CC(CC(=O)Nc1ccc(F)cc1F)S(=O)(=O)c1ccc2c(c1)NC(=O)CO2` (stereo not drawn), the inhibition was 0.8%.

On to `O=C(NCCCN1CCCC1=O)c1cccc(S(=O)(=O)NCc2ccccc2)c1`, for which the inhibition is 5.61%.

For the molecule `O=S(=O)(c1ccc(Cl)cc1)c1nc(-c2ccco2)oc1N1CCCCC1`, the inhibition is -3.3%. To `Cc1ccc(C(=O)Nc2ccc3c(c2)OCO3)cc1S(=O)(=O)N1CCCCC1` belongs 14.5%; to `Cc1ccc2cc(/C=N/NC(=O)[C@@H]3CCCN3)c(Cl)nc2c1`, 3.82%; to `CCCCC(=O)Nc1ccc2c(c1)C(=O)NC2=O`, 34.6% (active).

`CCCCOc1ccc(C(=O)NCC(=O)OCC(=O)N2CCN(S(=O)(=O)c3ccc(C)cc3C)CC2)cc1`: the inhibition was 28% (active). Turning to `O=C(NC(=S)Nc1cccc2c(O)cccc12)c1cccc(Br)c1`, the inhibition was 8.85%. For `COc1cc(CNC2CCCC2)c(Br)cc1OCc1ccccc1`, the inhibition is 1.42%. Take `CC(C)c1nc(CNC(=O)CC2C(=O)NCCN2Cc2cccc(F)c2F)cs1` (stereo not drawn): the inhibition is 3.46%.

For the molecule `O=C(CO/N=C/c1ccccc1O)NNC(=O)c1ccccc1Cl`, the inhibition was 0.6%.

For `CCOC(=O)c1nc(Nc2ccc(C(=O)OC)cc2)c2ccccc2n1`, the inhibition was -0.04%. With `COc1ccc(-c2csc3ncnc(N4CCN(S(=O)(=O)c5cccc(F)c5)CC4)c23)cc1`, the inhibition is 3.15%. `COc1ccc(/C=C(\NC(=O)c2ccccc2)C(=O)NCCN2CCOCC2)cc1OC`: the inhibition was 4.35%. To `Cc1cccc(C)c1Nc1nnc(SCC(=O)NCCCN2CCCC2=O)s1` belongs 1.62%; to `C/C=C(/C)C(=O)O[C@@H]1c2cc3c(c4c2[C@@]2(CO4)C(=O)C(OC)=C(OC)C=C2C[C@@H](C)[C@H]1C)OCO3`, -0.41%.
